The record followed here is the supplement of paper PMC7726561.

The target of this assay is HLA-C*04:01. Nature of the assay: thermal melting temperature (Tm) of peptide-HLA complex; higher = more thermostable pHLA complex. On the procedure:
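Endogenous HLA-C*04:01 ligands were detected in the thermostability assays of both the C1R-A*02:01 and C1R-B*07:02 lines. Lysates were heated 10 min at 37-73 °C and pHLA immunoprecipitated with W6/32. Peptides were quantified by DIA-MS and Tm was taken from a logistic sigmoid fit.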

On to FWDDAVKEV, for which the thermal melting temperature worked out at 46.6 °C (C1R-A*02:01) and 48.3 °C (C1R-B*07:02).
The corresponding values for VIDEPVRL are 50 °C and 50.3 °C.
Consider LFHPSNVEM, for which the thermal melting temperature reads like this: (C1R-A*02:01) 46 °C; (C1R-B*07:02) 46.4 °C.
As to VTDPRVVDL, the thermal melting temperature by setting is: (C1R-A*02:01) 53.8 °C; (C1R-B*07:02) 52.7 °C.
For AWDIAIATM, the thermal melting temperature by setting is: (C1R-A*02:01) 50.9 °C; (C1R-B*07:02) 49.6 °C.
The corresponding values for VFDPVTKL are 48.3 °C and 48.6 °C.
For the sequence TFDVAPSRLDF, the thermal melting temperature came to 60.1 °C (C1R-A*02:01) and 62.2 °C (C1R-B*07:02).
On to AHDVDPIEL, for which the thermal melting temperature is, setting by setting: (C1R-A*02:01) 45.7 °C; (C1R-B*07:02) 46.9 °C.
For the sequence IFSEKPVFV, the thermal melting temperature is 60 °C (C1R-A*02:01) and 57 °C (C1R-B*07:02).
On to FYDVQFKEL, for which the thermal melting temperature is 53.1 °C (C1R-A*02:01) and 52.5 °C (C1R-B*07:02).
The corresponding values for FWDPSVNLF are 53.7 °C and 52.4 °C.
For VFDEAIRAV, the thermal melting temperature turned out to be 61.2 °C (C1R-A*02:01) and 61.5 °C (C1R-B*07:02).
Consider SFDTGFTSF, for which the thermal melting temperature is, setting by setting: (C1R-A*02:01) 48.1 °C; (C1R-B*07:02) 46.1 °C.
The corresponding values for KFDPVGEIL are 55.9 °C and 54.9 °C.
For the sequence HFDPEVYL, the thermal melting temperature reads like this: (C1R-A*02:01) 54.6 °C; (C1R-B*07:02) 53.2 °C.
TFDPMTRQI: the thermal melting temperature is, setting by setting: (C1R-A*02:01) 54.1 °C; (C1R-B*07:02) 57 °C.
The corresponding values for VLDDKLVFV are 61.8 °C and 48.9 °C.
Regarding LFDLGGQYL, the thermal melting temperature runs as follows: (C1R-A*02:01) 48.8 °C; (C1R-B*07:02) 44.5 °C.
The corresponding values for MFDKDVVML are 48.9 °C and 54.6 °C.
The sequence LFDDIDHNM displayed a thermal melting temperature (C1R-A*02:01) of 52.6 °C and a thermal melting temperature (C1R-B*07:02) of 53.7 °C.
With IYDVQHANL, the thermal melting temperature came to 50.7 °C (C1R-A*02:01) and 53 °C (C1R-B*07:02).
HYDEQQNFF had a thermal melting temperature (C1R-A*02:01) of 53.5 °C and a thermal melting temperature (C1R-B*07:02) of 53.3 °C.
Regarding IYDPNLAFL, the thermal melting temperature is, setting by setting: (C1R-A*02:01) 58.9 °C; (C1R-B*07:02) 56 °C.
Take YFDPANGKF: the thermal melting temperature stood at 57.6 °C (C1R-A*02:01) and 57.5 °C (C1R-B*07:02).
TYDLQESNV: the thermal melting temperature by setting is: (C1R-A*02:01) 57.5 °C; (C1R-B*07:02) 55.5 °C.
The corresponding values for AWEERETIL are 57.8 °C and 56.3 °C.
For TFDSTIHF, the thermal melting temperature reads like this: (C1R-A*02:01) 55.9 °C; (C1R-B*07:02) 58 °C.
Regarding FFDEVVKQM, the thermal melting temperature runs as follows: (C1R-A*02:01) 58.8 °C; (C1R-B*07:02) 60.5 °C.
With IWDETPLYF, the thermal melting temperature amounted to 50.8 °C (C1R-A*02:01) and 51.8 °C (C1R-B*07:02).
The corresponding values for VFPKEPVEL are 52.4 °C and 52.2 °C.
Regarding FYDLYGGEKF, the thermal melting temperature is, setting by setting: (C1R-A*02:01) 48.8 °C; (C1R-B*07:02) 48.5 °C.
Regarding AWDKEPVLV, the thermal melting temperature reads like this: (C1R-A*02:01) 57.8 °C; (C1R-B*07:02) 57.6 °C.
Regarding LWDSAVSHF, the thermal melting temperature by setting is: (C1R-A*02:01) 55.1 °C; (C1R-B*07:02) 55.6 °C.
Take SYDPTIENTF: the thermal melting temperature reads like this: (C1R-A*02:01) 54.9 °C; (C1R-B*07:02) 58.1 °C.
As for TYEGKPIFL, the thermal melting temperature runs as follows: (C1R-A*02:01) 52.9 °C; (C1R-B*07:02) 51.5 °C.
For VWDLFPEADKV, the thermal melting temperature runs as follows: (C1R-A*02:01) 54.5 °C; (C1R-B*07:02) 52.4 °C.
As to SFDSALQSV, the thermal melting temperature was found to be 56.4 °C (C1R-A*02:01) and 60.7 °C (C1R-B*07:02).
The corresponding values for SFDDTNEKF are 49.8 °C and 48.2 °C.
HYDPATEEF: the thermal melting temperature reads like this: (C1R-A*02:01) 60.2 °C; (C1R-B*07:02) 58.2 °C.
The corresponding values for SFDPSRTF are 53.7 °C and 52.8 °C.
The corresponding values for VFDVLDGEEM are 53.4 °C and 60.9 °C.
For the sequence FFEVSPVSF, the thermal melting temperature reads like this: (C1R-A*02:01) 49.9 °C; (C1R-B*07:02) 46.6 °C.
For the sequence SFDLLPREF, the thermal melting temperature came out at 54.7 °C (C1R-A*02:01) and 55.9 °C (C1R-B*07:02).
Consider VFDEAVRV, for which the thermal melting temperature is, setting by setting: (C1R-A*02:01) 52.4 °C; (C1R-B*07:02) 50.6 °C.
For the sequence QFDNYGEEF, the thermal melting temperature was found to be 50.8 °C (C1R-A*02:01) and 55.5 °C (C1R-B*07:02).
As for FYDERIVVV, the thermal melting temperature by setting is: (C1R-A*02:01) 63.9 °C; (C1R-B*07:02) 62.3 °C.
The corresponding values for NPDDVFREF are 61.2 °C and 62.7 °C.
